Screens deposited in PubChem by National Center for Advancing Translational Sciences (NCATS).
Mito fusion yeast = qHTS Assay for Small Molecule Inhibitors of Mitochondrial Division or Activators of Mitochondrial Fusion | S. cerevisiae fusion-defective mutant growth rescue, CellTiterGlo 48 h | Potency, µM (top dose mostly 46.1 µM), without a hit: at the highest dose growth rescue (activation), hits mostly activators | actives 0.23% (n = 320,000) | AID 485298, 2010; further: potency means the concentration at half of the fitted maximal effect; % of control where 0% means no effect; nearly all actives have a fitted effect of over 45% in size
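Read-out: ATP-based luminescence (CellTiterGlo, 10 min ambient) reporting growth of fusion-defective ts yeast after 48 hours at 37C on glycerol/ethanol YPEG medium in the presence of compound.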
A549 tox-1 = Nrf2 qHTS screen for inhibitors: counterscreen for cytotoxicity | actives 0.16% (n = 390,000) | Potency, µM (titrated, usually from 46 µM), without a hit: top-dose activity change, negative = cytotoxicity, actives largely listed as inhibitors | A549 ARE-Fluc cells, CellTiter-Fluor viability, 18-24 h; further: potency means the concentration at half of the fitted maximal effect; on the % scale 0 is the no-effect control and ±100 the full control effect
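A549 ARE_Fluc cells in 5% FBS OPTI-MEM were exposed to compounds in concentration-response for 18-24 h at 37 deg C. Viability was read by CellTiter-Fluor fluorescence (Ex 405/Em 525) after 30 min, before the luciferase read.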
Nrf2 inh = Nrf2 qHTS screen for inhibitors; A549 ARE-Fluc reporter, luciferase luminescence, 18-24 h; Potency, µM (titrated, usually from 46 µM), without a hit: at the top dose activity change, negative = inhibition, actives largely listed as inhibitors; actives 2.1% (n = 360,000); AID 504444, 2011; further: potency means the concentration at half of the fitted maximal effect; on the % scale 0 is the no-effect control and ±100 the full control effect; nearly all actives have a fitted effect of over 60% in size
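A549 ARE_Fluc cells (5000/well, 5% FBS OPTI-MEM) pre-incubated 2 h, then treated with compounds 18-24 h at 37C/5% CO2 in concentration-response. CellTiter-Fluor viability read first; BugLite luciferase luminescence after 15 min at room temperature gives Nrf2 activity.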
Nrf2 activator = qHTS of Nrf2 Activators; AREc32 ARE-luciferase reporter (MCF7-derived line), luminescence, 24 h; Potency, µM (series often up to 46.1 µM), without a hit: top-dose activation, usual class: activators; actives 0.31% (n = 410,000); AID 624171, 2012; further: potency means the concentration at half of the fitted maximal effect; % of control where 0% means no effect; nearly all actives have a fitted effect of over 65% in size
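ARE-driven firefly luciferase activity in AREc32 cells measured after a 24 hr compound exposure at 37 deg C, using Steady-Glo reagent and a 30 min room-temperature hold.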
miR-21 reporter = qHTS Assay for Modulators of miRNAs and/orActivators of miR-21 | HeLa miR-21 FLuc reporter, luciferase, 48 h | Potency, µM (top dose mostly 38.3 µM), for inactives: at the highest dose activity change, positive = activation, hits mostly activators | 340,000 tested, under 10 active;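 further: % of control where 0% means no effect; miR-21 action dims this reporter so a rising signal means less miR-21 action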
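Compounds were titrated across several concentrations (up to approximately 40 uM) and incubated 48 hours with HeLa miR-21-FLuc reporter cells (miR-21 target sequence downstream of FLuc, endogenous miR-21). Readout was firefly luciferase luminescence after lytic detection reagent.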
FLuc enzyme inh = Nrf2 qHTS screen for inhibitors: Purified Fluc Biochemical Counterscreen for Hit Validation; shares compounds with Nrf2 inh; purified firefly luciferase, luminescence inhibition; Potency, µM (doses to about 57.5 µM), without a hit: at the highest dose activity change, negative = inhibition, usual class: inhibitors; actives 4% (n = 1,400); AID 720522, 2013; further: potency means the concentration at half of the fitted maximal effect; on the % scale 0 is the no-effect control and ±100 the full control effect; nearly all actives have a fitted effect of over 65% in size
A549 tox-2 = Nrf2 qHTS screen for inhibitors: A549 ARE-Fluc Cytotoxicity Counterscreen for Hit Validation | actives 2% (n = 1,400) | AID 720523, 2013 | shares compounds with Nrf2 inh | A549 ARE-Fluc cells, cytotoxicity counterscreen | Potency, µM (doses to about 46.1 µM), for inactives: at the highest dose activity change, negative = cytotoxicity, usual class: inhibitors;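 further: potency means the concentration at half of the fitted maximal effect; cells exposed to compounds for 18 to 24 hours; on the % scale 0 is the no-effect control and ±100 the full control effect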
Nrf2 ARE inh = Nrf2 qHTS screen for inhibitors: Nrf2 A549 ARE-Fluc Confirmation Assay for Hit Validation | shares compounds with Nrf2 inh | actives 74% (n = 1,400) | Potency, µM (doses to about 46.1 µM), without a hit: at the top dose activity change, negative = inhibition, actives largely listed as inhibitors | AID 720524, 2013 | A549 ARE-firefly luciferase reporter, luminescence; further: potency means the concentration at half of the fitted maximal effect; on the % scale 0 is the no-effect control and ±100 the full control effect; nearly all actives have a fitted effect of over 65% in size
* = called active by the depositor; ? = inconclusive; . = no result given. Rows were chosen to be rich in hits. Some 2.3% of all compounds tested hit in one or more screens of this group. The call rests on the fitted dose curve; in most records, active means well fitted curve in the direction sought with a large enough effect; inconclusive means small, poorly fitted or top-dose-only effect, or another doubt; inactive means no such curve, though single readings can be large; an effect the other way counts as inactive or inconclusive.

SMILES	Mito fusion yeast	A549 tox-1	Nrf2 inh	Nrf2 activator	miR-21 reporter	FLuc enzyme inh	A549 tox-2	Nrf2 ARE inh
c1ccc(-c2cc(-c3ccccc3)[n+](-c3ccccc3)c(-c3ccccc3)c2)cc1	0%	?	?	-3%	?	.	.	.
C=CCn1c(O)c(C(C)=NCc2cc(OC)cc(OC)c2)c(=O)[nH]c1=O	7%	0%	7.3µM*	0%	29%	2%	-14%	15µM*
Cc1ccc(-c2cc(-c3ccc(C)cc3)[n+](-c3ccccc3)c(-c3ccc(C)cc3)c2)cc1	-39%	?	2.6µM*	-3%	.	4%	5.8µM*	.
COc1ccc(CCNC2CCCCC2)cc1	-4%	-10%	-6%	-1%	-2%	.	.	.
COc1ccc(C[C@H]2NC[C@H](O)[C@H]2OC(C)=O)cc1	.	?	0.12µM*	-1%	.	-18%	1%	7.3µM*
O=C(CSc1nnc(NC(=O)c2cccc(F)c2)s1)NCc1ccco1	3%	-1%	19%	?	-28%	.	.	.
CN(C)c1ccc(-[n+]2c(-c3ccccc3)cc(-c3ccccc3)cc2-c2ccccc2)cc1	0%	?	2.9µM*	0%	?	-3%	?	3.7µM*
CC1Cc2cc(S(=O)(=O)N(Cc3ccccc3)C(C)C)ccc2N1C(=O)C1CCC1 (stereo not given)	.	1%	?	8%	?	.	.	.
